# Screening results as filed in PubChem.
# JMJD2A Tudor inh – blocks the human JMJD2A Tudor domain. AID 504339. AlphaScreen JMJD2A-Tudor / H3K4me3 peptide binding. Potency, µM (doses to about 114 µM), without a hit: at the highest dose activity change, negative = inhibition, hits mostly inhibitors. 4.4% of 390,000 active. O75164; note: % is set by controls: 0 for no effect and ±100 for the full control effect; nearly all actives have a fitted effect of over 50% in size
# Sfp inh – Sfp phosphopantetheinyl transferase inhibition | Potency, µM, without a hit: largest response in the series, negative = inhibition, hits mostly inhibitors | AID 1490 | Q9F4F7 | Biochemical Sfp PPTase activity, qHTS | 3.5% of 310,000 active;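 note: the enzyme is Sfp with the accession as filed and its product quenches rhodamine fluorescence; 0% = enzyme reaction without inhibitor and -100% = no enzyme wells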
#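 Reaction rates are the 30-min fluorescence difference (ex 525, em 598 nm) in wells containing 15 nM Sfp, 5 uM rhodamine-CoA and 12.5 uM BHQ-2-YbbR at pH 7.6 with 10 mM MgCl2.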
# G9a inh – blocks human histone lysine methyltransferase G9a | G9a H3K9 monomethylation, AlphaScreen, 2 h | Potency, µM (highest dose often 102 µM), inactives show top-dose activity, negative = inhibition, hits mostly inhibitors | 8.8% of 350,000 active | AID 504332; note: % is set by controls: 0 for no effect and ±100 for the full control effect; nearly all actives have a fitted effect of over 75% in size
# Target sequence (Q96KQ7 913-1193 limits assumed): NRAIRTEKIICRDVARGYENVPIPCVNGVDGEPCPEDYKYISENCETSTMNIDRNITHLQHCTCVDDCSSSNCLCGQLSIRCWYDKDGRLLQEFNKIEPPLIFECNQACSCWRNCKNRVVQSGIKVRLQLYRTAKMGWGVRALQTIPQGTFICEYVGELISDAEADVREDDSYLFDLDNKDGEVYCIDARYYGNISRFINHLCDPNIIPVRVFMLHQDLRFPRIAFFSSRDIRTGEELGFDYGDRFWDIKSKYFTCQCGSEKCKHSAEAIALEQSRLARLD
#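 Enzyme 20 nM + cpd, 15 min RT; add b-H3K9 pep 500 nM / SAM 20 uM; 2 h RT; anti-H3K9me1 Ab 0.5 ug/mL + SA donor / anti-rabbit acceptor beads 20 ug/mL each, 10 min; AlphaScreen read.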
# HP1b binding inh – HP1-beta chromodomain-methylated histone interaction inhibition; P83916; AlphaScreen HP1-beta / biotin-H3K9me3 peptide binding; Potency, µM (titrated, usually from 114 µM), for inactives: at the highest dose activity change, negative = inhibition, hits mostly inhibitors; 0.56% of 390,000 active; AID 540317; note: nearly all actives have a fitted effect of over 70% in size
# Target sequence (P83916 whole entry, looked up): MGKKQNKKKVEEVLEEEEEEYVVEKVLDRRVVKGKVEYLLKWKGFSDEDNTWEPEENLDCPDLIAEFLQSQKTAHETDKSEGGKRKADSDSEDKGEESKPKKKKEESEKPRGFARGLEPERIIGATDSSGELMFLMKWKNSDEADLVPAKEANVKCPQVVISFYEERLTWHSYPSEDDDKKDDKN
#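 Compound inhibition of the preformed complex between 50 nM HP1-beta and 50 nM biotinylated H3K9me3 peptide was read by AlphaScreen. Buffer was PBS pH 7.4 with 0.01% Tween-20. Incubations ran 30 min at room temperature, with 10 ug/mL donor/acceptor beads.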
# BAZ2B inh – BAZ2B (human) inhibition. Q9UIF8. AlphaScreen BAZ2B-H3K14Ac peptide displacement. Potency, µM (series often up to 114 µM), for inactives: at the top dose activity change, negative = inhibition, actives largely listed as inhibitors. 4.4% of 360,000 active. AID 504333; note: % is set by controls: 0 for no effect and ±100 for the full control effect; nearly all actives have a fitted effect of over 60% in size
#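 AlphaScreen displacement: compounds (up to 110uM) incubated 30 min at room temperature with a preformed 50 nM BAZ2B/50 nM biotinylated H3K14Ac peptide complex in PBS pH 7.4 with Tween-20. Donor and acceptor beads at 10 ug/mL final added, 20 min light-protected before reading.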
# The depositor's hits bear a star; u = inconclusive; x = no result shown; [ ] = dose if it differs, or a comment. The list is not random: actives were taken first. Their share in the collection is about 12%. Calls come from the whole dose curve; as a rule, active = well fitted curve in the direction sought with a large enough effect; inconclusive = small, poorly fitted or top-dose-only effect, or another doubt; inactive = no such curve, though single readings can be large; an effect the other way counts as inactive or inconclusive. Potency is the fitted concentration of half-maximal effect.
SMILES,JMJD2A Tudor inh,Sfp inh,G9a inh,HP1b binding inh,BAZ2B inh
O=C(Nc1nc(-c2ccccn2)cs1)c1ccco1,56.2µM*,-49.8%,20µM*,-22.2%,7.94µM*
Nc1ncnc2c1ncn2[C@H]1O[C@@H](CSCC[C@@H](N)C(=O)O)[C@H](O)[C@@H]1O,x,-29.3%,20.5%[59 µM],x,x
CCC(C)(C)n1nnnc1C(c1ccccn1)N1CCCCC1 (centres undefined),-27.1%,1.0%,-15.6%[59 µM],6.1%,4.4%
CN(C)c1ccc(-c2nc(-c3cccs3)c(-c3cccs3)[nH]2)cc1,u,x,8.91µM*,-21.3%,u
CN(C(=O)Nc1ccc(Cl)cc1Cl)[C@H]1c2cc(Br)ccc2OC[C@H]1CO,-19.0%,-5.3%,0.1%[59 µM],18.9%,2.0%
CC(=O)N1N=C(c2ccc(Cl)cc2)CC1c1ccco1 (centres undefined),-16.2%,u,x,3.4%,18.9%
CNc1ncnc2c1ncn2[C@H]1C[C@H](O)[C@@H](CO)O1,x,18.1%,42.9%[59 µM],x,x
O=C(Nc1ccccc1N1CCOCC1)c1cc(-c2ccco2)nc2ccccc12,u,-15.7%,u,u,50.1µM*
CC(C)C(C(=O)Nc1ncn[nH]1)N1C(=O)c2ccccc2C1=O (centres undefined),2.9%,15.3%,u,17.8%,-3.2%
Cc1cccc(-c2nsc(SCC(=O)NCc3ccc4c(c3)OCO4)n2)c1,-2.8%[57.1 µM],-25.0%,-7.6%,39.4%,5.0%
CC1(C)CN(O)CCN1O,-16.9%,-13.4%,20µM*,19.8%,-27.8%
CCCCn1c(SCc2ccc(C(=O)OC)o2)nc2cc(S(N)(=O)=O)ccc21,-24.4%,56.2µM*,3.5%[59 µM],14.5%,-2.2%
Cc1sc(NC(=O)c2cc(-c3ccc(Cl)cc3)nc3ccccc23)c(C(N)=O)c1C,-13.8%,u,12.6µM*,u,1.8%
Cc1cc(NCc2ccccc2)n2ncnc2n1,-0.7%,20.4%,27.1%,32.5%,-4.6%
O=C(Nc1ccc2c(c1)OCO2)c1ccccc1SCC(=O)N1CCCC1,-4.9%,-2.3%,-11.7%[12.7 µM],25.5%,13.3%
Cc1ccccc1-c1cc(C(=O)Nc2sc(C(=O)OC(C)C)c(C)c2C#N)c2ccccc2n1,56.2µM*,39.8µM*,44.7µM*,u,-0.8%
Cc1cnc(NC2=NCCC2)s1,u,-11.1%,11.2µM*,4.8%,-32.0%
CC(C)CN(C(=O)CCC(=O)OCC(=O)NCCc1ccccc1)c1c(N)n(CC(C)C)c(=O)[nH]c1=O,-4.8%,9.8%,26.9%,18.5%[57 µM],-1.6%
CCOC(=O)Cc1c(C)[nH]c(=S)[nH]c1=O,56.2µM*,79.4µM*,-19.3%[59 µM],20.4%,-12.8%
COc1ccc(S(=O)(=O)Nc2ccc(N3CCOCC3)cc2)cc1Br,u,3.6%,10µM*,-17.0%,u
Cc1cccc(CC(=O)NC2CCCCCC2)c1,-6.1%,9.3%,-0.6%,14.5%,10.6%
S=C(NNc1ccnc2cc(Cl)ccc12)Nc1ccc(Cl)cc1Cl,u,20µM*,u,u,u
Cc1ccc2nsnc2c1NC(=O)COc1ccccc1F,-2.7%,11.8%,56.2µM*,30.0%,-19.4%
O=C(NCc1ccc(F)cc1)c1cnc(N2CCCCC2)c2ccccc12,16.5%,x,32.8%[59 µM],44.3%[57 µM],29.0%
CC(C)[C@H](NC(=O)c1ccc(Cl)c([N+](=O)[O-])c1)C(=O)NCc1ccc(Cl)cc1Cl,-9.9%,4.5%,u,16.9%,-21.2%
SMILES,JMJD2A Tudor inh,Sfp inh,G9a inh,HP1b binding inh,BAZ2B inh
Nc1ccc(CCNc2ncnc3c2ncn3C2OC(CO)C(O)C2O)cc1 (centres undefined),x,12.8%,u,x,x
Cc1ccc(C23CCC(=O)N2C(C(=O)O)CS3)c(C)c1 (centres undefined),-16.6%,-13.5%,-10.2%,8.5%,-17.9%
Cc1ccc(C)c(/C=C/C(=O)c2ccccc(=O)c2O)c1,u,u,44.7µM*,-25.9%,56.2µM*
Cc1ccc(S(=O)(=O)N(C)c2ccc(OCC(=O)N3CCCCC3)cc2)cc1,-7.4%,10.8%,5.6%,8.2%,-0.4%
COc1ccc(C(=O)Nc2nc3ccccc3n2CCOc2ccc(Cl)cc2)cc1,-5.5%,x,39.7%[59 µM],48.3%,6.8%
Cc1[nH]nc2c1C(c1ccc(-c3ccccc3C#N)o1)C(C#N)=C(N)O2 (centres undefined),u,22.4µM*,20µM*,6.7%,-34.8%
CC(=O)NNC(=S)NC(=O)C(c1ccccc1)c1ccccc1,-17.9%,3.7%,x,31.2%,-5.2%
Cc1ccccc1NC(=O)CCNC(=O)Cn1ccc2ccccc2c1=O,0.7%,x,-0.6%[59 µM],25.8%,3.5%
CCn1cc(C2C(C(=O)Nc3cc(C)ccn3)=C(C)NC3=C2C(=O)CC(C)(C)C3)c(C)n1 (centres undefined),-10.6%,14.9%,28.3%,27.5%,-2.6%
CCOc1cc(/C=C2\C(=N)N3N=C(S(C)(=O)=O)SC3=NC2=O)ccc1OCCOc1cccc(OC)c1,79.4µM*,-14.2%,-0.6%[2.33 µM],u,70.8µM*
CSCCC(NC(=O)c1ccccc1Cl)C(=O)Nc1ccncc1 (centres undefined),-13.8%,x,39.8µM*,20.9%,8.8%
Cc1nn(C)c(C)c1N1C(=O)c2cccc3c(N)ccc(c23)C1=O,9.2%,-0.9%,-8.5%,45.1%,8.1%
O=C(Nc1ccc2oc(-c3cccnc3)nc2c1)c1ccc(Br)o1,-12.8%,50.1µM*,20µM*,11.5%,-8.4%
Cc1ccc(CN2CCN(/N=C/c3sccc3C)CC2)c(C)c1,22.4µM*,-15.3%,44.7µM*,u,28.2µM*
CNC(=S)N/N=C(\C)c1ccc2c(c1)OCO2,-32.6%,79.4µM*,u,10.3%,u
CCCCNc1nc2c(S(=O)(=O)c3ccc(Cl)cc3)nnn2c2ccsc12,-9.5%,x,-0.9%[59 µM],18.8%,-36.0%
CCc1n[nH]c(=S)n1/N=C/C(C)=C\c1ccccc1,25.1µM*,u,7.4%[0.501 µM],14.3%,56.2µM*
CCc1nn(CC(=O)N2CCN(c3cccc(C(F)(F)F)c3)CC2)c(=O)c2cccn12,u,x,-34.8%[59 µM],17.2%,70.8µM*
COc1ccc(Nc2ccc([N+](=O)[O-])c3nonc23)c(OC)c1,-9.7%,-6.4%,u,u,-1.9%
CC1(C)Cc2c(ccc3ccccc23)C(=O)N1,-1.4%,7.3%,-1.0%[12.7 µM],44.6%,3.5%
Cc1ccc(Cc2c(C)[nH]c(=S)[nH]c2=O)cc1,u,13.5%,44.7µM*,45.0%,6.9%
Cc1cccc(C)c1NC(=O)CN(C)CC(=O)Nc1ccccc1Oc1ccccc1,-22.8%,-4.1%,5.2%,12.7%,-2.5%
COc1cc(OC)c(OC)cc1CN1CCN(c2ccc(F)cc2)CC1,44.7µM*,0.3%,28.2µM*,u,50.1µM*
